# Screen size: about 300,000 compounds; about 3,200 (1.1%) were called active.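 How the source made its calls: active means inhibition above the campaign mean inhibition plus 3 SD (cut at about 35% in these data); inactive means the rest.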 What follows is part of a selection rich in actives, with near analogues and random picks from the rest.
# Biological target: Glutathione S-transferase omega-1 (Homo sapiens) (UniProt P78417)
# Test: human GSTO1 enzyme inhibition – biochemical, fluorescence polarization, counter-screen for RBBP9 inhibitor project, primary screen (AID 1974);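 further: 0% = GSTO1-1 with DMSO and 100% = wells lacking GSTO1-1 enzyme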
# Details: recombinant GSTO1, activity-based probe fluorescence polarization; at 5.96 µM; active compounds read high
# Sequence of Glutathione S-transferase omega-1 (Homo sapiens) (P78417 whole entry, looked up): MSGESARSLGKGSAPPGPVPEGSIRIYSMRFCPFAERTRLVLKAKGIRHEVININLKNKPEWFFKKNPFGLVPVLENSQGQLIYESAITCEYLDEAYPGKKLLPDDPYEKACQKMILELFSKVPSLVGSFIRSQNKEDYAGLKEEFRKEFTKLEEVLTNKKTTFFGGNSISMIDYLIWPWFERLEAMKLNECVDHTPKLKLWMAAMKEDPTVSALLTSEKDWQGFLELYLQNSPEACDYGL
row,SMILES,inhibition
1,CCc1nnc(NC(=O)CCC(=O)O)s1,3.28% (inactive)
2,Cc1cccc(C(=O)NCCCN(C)CCCNC(=O)c2cccc(C)c2)c1,-1.1% (inactive)
3,O=C(O)c1cccc(NC(=S)N/N=C/c2c[nH]c3ccccc23)c1,48.7% (active)
4,CC1=C(N2CCN(c3ncccn3)CC2)CCC1=O,-2.06% (inactive)
5,O=c1cc(O)nc(SCc2ccccc2Cl)[nH]1,-11.3% (inactive)
6,C#CCOCCOCCOCCNc1nc(N2CCN(C(=O)[C@H](CCCCN)n3cc(CCC(=O)O)nn3)CC2)nc(N2CCN(C(=O)[C@H](CCCCN)n3cc(CC(C)O)nn3)CC2)n1 (some centres undefined),5.45% (inactive)
7,Cc1[nH][nH]c(=O)c1C(c1ccc(-c2ccc(Cl)cc2)o1)c1c(C)[nH][nH]c1=O,65.6% (active)
8,CCOc1ccc(C(c2c(C)[nH][nH]c2=O)c2c(C)[nH][nH]c2=O)cc1OCC,23.6% (inactive)
9,CCOc1ccc(/C=C/C(=O)N(CC)CC(=O)NCc2cccs2)cc1OC,19.7% (inactive)
10,COc1ccc(NC(=O)CSc2nc3ccccc3c(=O)n2C)cc1,-2.78% (inactive)
11,Cc1cc(C(=O)N/N=C/c2ccccc2[N+](=O)[O-])c(C)o1,-0.23% (inactive)
12,COC(=O)c1ccc2ccccc2c1OC1OC(CO)C(O)C(O)C1NC(C)=O (centres undefined),2.04% (inactive)
13,CC[N+](C)(CC)CCC[n+]1c(-c2ccccc2)c2cc(N)ccc2c2ccc(N)cc21,92.8% (active)
14,CC1C(=O)Nc2ccccc2N1C(=O)c1ccc(F)cc1F (centres undefined),52.8% (active)
15,CCc1cccc(NC(=O)CCC(=O)O)c1,1.54% (inactive)
16,CCN1C(=O)[C@@H]2[C@@H](c3ccc(-c4ccccc4)cc3)N3CCCC[C@@]3(C(=O)OC)[C@@H]2C1=O,-2.94% (inactive)
17,CCN(CC(=O)Nc1c(F)cccc1F)C(=O)CN1c2cccc3cccc(c23)S1(=O)=O,0.89% (inactive)
18,COc1cccc(CC(=O)Nc2nc(-c3ccc(OC)c(OC)c3)cs2)c1,-14.6% (inactive)
19,Oc1ccc(N=Cc2sc3ccccc3c2Cl)cc1,87.7% (active)
20,COc1ccc2cc(S(=O)(=O)Nc3ccccn3)ccc2c1,2.15% (inactive)
21,Cc1nn(Cc2ccccc2)c2c1C(c1ccccc1)C(C#N)=C(N)O2 (centres undefined),6.98% (inactive)
22,CCc1ccc(Nc2n[n+](-c3ccccc3)c(-c3cccc(Cl)c3Cl)s2)cc1,5.75% (inactive)
23,C=CCNC(=O)c1ccccc1SCc1c(C)noc1C,55.2% (active)

row,SMILES,inhibition
1,CCOC(=O)c1c(-c2ccc(C)cc2)csc1/N=C(\C)C1=C(O)c2ccccc2C1=O,7.75% (inactive)
2,Cc1ccc(SCC2=NNC(=O)C2)cc1,42.2% (active)
3,CC1CCN(C(=O)COC(=O)c2cc(S(=O)(=O)N3CCOCC3)ccc2Cl)CC1,-3.67% (inactive)
4,O=C(NNc1ccccn1)c1ccc(Cl)nc1,12.7% (inactive)
5,Cc1coc2c(O)cc3c(c12)OC1(N2CCCCC2)C(=O)NCCCC31 (centres undefined),74.4% (active)
6,O=C(NCCC1CCCCN1S(=O)(=O)c1ccc(Cl)cc1)C(=O)NCc1ccco1 (centres undefined),-0.26% (inactive)
7,CCn1cc(C(=O)NC2CCCCCC2)c(=O)c2cc(S(=O)(=O)N3CCCCC3)ccc21,0.56% (inactive)
8,COc1ccc(NC(=O)CSc2nnc(Cc3ccccc3)c(=O)n2N)cc1,36.1% (active)
9,CCC(c1nnc(SCC(=O)NNC(=O)c2ccccc2)n1Cc1ccccc1)N(C)C (centres undefined),1.64% (inactive)
10,CC(C)(C)c1ccc(C(=O)NCc2ccco2)cc1,-7.66% (inactive)
11,O=C(Cc1ccccc1)Nc1cccc(NC(=O)c2ccccc2)c1,-4.68% (inactive)
12,CC(OC(=O)CNC(=O)c1ccco1)C(=O)Nc1ccc(Cl)cn1 (centres undefined),1.63% (inactive)
13,O=C1Nc2c(Br)cc(Br)cc2C1(O)N1CCOCC1 (centres undefined),71.2% (active)
14,CCCS(=O)(=O)Nc1c(C(=O)O)[nH]c2ccccc12,0.73% (inactive)
15,Cc1nc2nc(C)c(CCC(=O)N3CCN(c4ccccc4)CC3)c(C)n2n1,8.27% (inactive)
16,CC(NC(=O)c1ccccc1F)c1cccc2ccccc12 (centres undefined),2.21% (inactive)
17,COc1ccccc1N(C)S(=O)(=O)c1ccc(Cl)c(C(=O)Nc2ccncc2)c1,1.75% (inactive)
18,Cc1cc(C)cc(NC(=O)COc2coc(CN3CCN(c4ccccc4)CC3)cc2=O)c1,-4.3% (inactive)
19,Cc1ccc(/C=C2\SC(=S)N(CCC(=O)Nc3ccc(O)cc3)C2=O)cc1,-1.64% (inactive)
20,CC(CCN1CCN=C1N(C)C)c1ccccc1 (centres undefined),4.27% (inactive)
21,CN1CCN(/N=C2/C(=O)Nc3ccc([N+](=O)[O-])cc32)CC1,37.1% (active)
22,CCCCN(C1CCS(=O)(=O)C1)S(=O)(=O)c1ccc(C(C)C)cc1 (centres undefined),-0.04% (inactive)
23,CCN(C(=O)COC(=O)c1sccc1C)c1c(N)n(Cc2ccccc2)c(=O)[nH]c1=O,13.2% (inactive)

row,SMILES,inhibition
1,CC(Oc1cccc(Cl)c1)C(=O)Nc1ccc(S(=O)(=O)Nc2ncccn2)cc1 (centres undefined),-7.06% (inactive)
2,CCOC(=O)C1=C(c2ccc(OC)cc2)C(=O)c2ccccc2C1=O,40.5% (active)
3,CSc1nsc(NC(=O)Nc2ccccc2)n1,-11% (inactive)
4,CCOC(=O)c1c(C)oc2cc(Sc3ccccc3)c(O)c(O)c12,47.9% (active)
5,CC(=O)N(C)c1ccc(NC(=O)C(F)(F)F)cc1,2.55% (inactive)
6,COC(=O)c1ccc(CSc2nncn2C)cc1,-6.04% (inactive)
7,COc1cccc(NC(=O)CSc2nnc(-c3cccnc3)o2)c1,-6.7% (inactive)
8,CC1(c2nnc(-c3ccncc3)o2)CC(c2cccnc2)=NO1 (centres undefined),7.77% (inactive)
9,Cc1ccc(S(=O)(=O)N2CCCCC2)cc1C(=O)N(C)CC(=O)Nc1cccc(F)c1,6.24% (inactive)
10,Cc1cccc(C)c1NC(=O)CNC(=O)c1c(C)nn(-c2ccccc2)c1C,-1.44% (inactive)
11,Cc1ccccc1S(=O)(=O)N1[C@@H](c2cccc(Cl)c2)C(C(=O)O)=CC[C@H]1c1ccc(Cl)cc1,-219% (inactive)
12,CCOC(=O)c1cc(Sc2ccccc2N)cc(C(=O)OCC)n1,8.34% (inactive)
13,C#CCOCCOCCOCCNc1nc(N2CCN(C(=O)CCCCCCCCCCNC(=O)Cn3cc(CCCCCN)nn3)CC2)nc(N2CCN(C(=O)CCCCCCCCCCNC(=O)[C@H](CO)n3cc(CCCSC)nn3)CC2)n1,4.11% (inactive)
14,COc1ccc(C(=O)NCC(=O)N/N=C/c2ccc([N+](=O)[O-])s2)cc1OC,27.8% (inactive)
15,CCOc1ccc(NC(=O)CSc2nc3c(c(=O)n2-c2ccccc2OC)SCC3)cc1,9.5% (inactive)
16,CC(C)N(C(=O)c1ccc(-c2ccccc2F)cc1)C(C)C,0.63% (inactive)
17,CCCc1nc2ccccc2c(=O)n1/N=C/c1ccc(O)c(O)c1,45.8% (active)
18,O=S(=O)(NCCS(=O)(=O)N1CCN(c2ccccc2)CC1)c1ccc(F)cc1,-12.9% (inactive)
19,CC(C)c1ccc(S(=O)(=O)N2CCN(C(=O)CN3C(=O)NC(C)(c4ccccc4)C3=O)CC2)cc1 (centres undefined),4.89% (inactive)
20,O=[N+]([O-])C(=c1ccc2c(c1)N1C3=C(CCCC3)CC3CCCCC31N=2)[N+](=O)[O-] (centres undefined),35.2% (active)
21,CCC(C)N(C(=O)COC(=O)c1nc(Cl)ccc1Cl)C1CCS(=O)(=O)C1 (centres undefined),-3.44% (inactive)
22,COc1ccc(N(C(=O)c2cccnc2)S(=O)(=O)c2ccc3c(c2)n(C)c(=O)n3C)cc1,9.41% (inactive)
23,Cc1cc(C)n2nc(C(=O)OC(C)C(=O)c3cc(C)c(C)cc3C)nc2n1 (centres undefined),3.12% (inactive)

row,SMILES,inhibition
1,Cn1c(-c2ccc(F)cc2)cc2onc(-c3ccccc3Cl)c2c1=O,2.68% (inactive)
2,CCN(CC(=O)NCc1ccc(Cl)cc1)C(=O)CSc1ccccc1,-6.37% (inactive)
3,Cc1nc2ccccc2c(=O)n1-c1ccc(NS(=O)(=O)c2ccc(F)cc2F)cc1,-1.88% (inactive)
4,O=C(Cc1cc(=O)[nH][nH]1)N/N=C/c1ccccc1[N+](=O)[O-],49.5% (active)
5,Cc1cc(C)n2nc(C(=O)OCC(=O)N(CCC#N)c3ccc(F)cc3)nc2n1,7.91% (inactive)
6,C/C(=N\NC(=O)CC(C)C)c1c(C(F)(F)F)[nH]n(-c2nc3ccccc3s2)c1=O,-27.6% (inactive)
7,COc1ccc(CC2c3cc(OC)c(OC)cc3CC[N+]2(C)CCC(=O)OCCCCCOC(=O)CC[N+]2(C)CCc3cc(OC)c(OC)cc3C2Cc2ccc(OC)c(OC)c2)cc1OC (centres undefined),11.1% (inactive)
8,O=C(CN1CCC(NC(=O)Nc2ccccc2)CC1)Nc1cccc([N+](=O)[O-])c1,5.63% (inactive)
9,Cc1ccc(/C=N/NC(=O)CN2CCN(Cc3ccccc3)CC2)s1,-7.48% (inactive)
10,CC(C)CNC(=O)C(=O)Nc1ccc(N(C)C)cc1,4.12% (inactive)
11,NC(=O)NCCCC(=O)O,6.89% (inactive)
12,CSc1nnc(C2CCCN(CC(=O)Nc3ccccc3N3CCOCC3)C2)n1C(C)C (centres undefined),4.43% (inactive)
13,CN(C)CCN(C(=O)CN1C(=O)c2ccccc2C1=O)c1nc2cc3c(cc2s1)OCCO3,1.93% (inactive)
14,CC(C)(C)C(=O)OCc1nc(-c2ccc(O)c(O)c2)cs1,37.1% (active)
15,COC(=O)c1ccc(CSc2nncn2N)cc1,61% (active)
16,Cc1cccc(N2CC(C(=O)Nc3ccccc3N3CCCC3)CC2=O)c1C (centres undefined),-3.75% (inactive)
17,Cc1c(-c2cccc(Cl)c2)nc2ccccc2c1C(=O)OCC(=O)N(C)C1CCS(=O)(=O)C1 (centres undefined),-6.81% (inactive)
18,CC1(C)CC(=O)c2ccc(O)cc2O1,8.19% (inactive)
19,Cc1onc(C(=O)NN)c1-c1csc(COc2ccccc2)n1,10.4% (inactive)
20,O=C(c1[nH]ncc1-c1ccc(Cl)cc1)C1CO1 (centres undefined),69.7% (active)
